Measurements from PubChem BioAssay (NCATS).
Several values for one entry are separate records, joined by “and”; a condition that tells them apart may be missing. Equal values may be shown once. Records with an inconclusive call do not appear. Values without a mark were called inactive. Activity calls are given as the source filed them. Calls come from the whole dose curve; as a rule, active = well fitted inhibition curve with a large enough effect; inconclusive = small, poorly fitted or top-dose-only effect; inactive = no such curve, though single readings can be large or run the other way.

test: qHTS for Inhibitors of the Aldehyde Dehydrogenase Family (ALDH1A2, ALDH1A3, ALDH2, ALDH3A1) (AID 2061307); conditions: ALDH inhibition qHTS; series mostly up to 50.3 µM; activity change, negative = inhibition: at the top concentration; note: nearly all actives have a fitted effect of over 50% in size; for Potency: test system not described further here
% is set by controls: 0 for no effect and ±100 for the full control effect; potency is the fitted concentration of half-maximal effect.

Row | SMILES | activity change, negative = inhibition | Potency
1 | CC(=O)Nc1ccc(OCc2cn(CC(=O)c3ccc(O)cc3)nn2)cc1 | -16.1% | –
2 | O=C(Nc1ccc(CCO)cc1)c1ncoc1-c1ccccc1Cl | -14.7% [at 34.4 µM] | –
3 | N[C@@H](CCC(=O)O)C(=O)Nc1cccc(-c2nn3c(=O)cc(N4CCNCC4)nc3s2)c1 | -3.94% | –
4 | COc1ccc(-n2ncc3c2CCCC3NC(=O)CN(C)C)cc1 (stereo not given) | -29.8% | –
5 | CC(=O)c1cccc(Nc2cc(C)nc3nc(-c4ccccc4C)nn23)c1 | -43.1% [at 34.4 µM] | –
6 | COc1ccc(CC2NCCC3=CC(=O)CCC32)cc1O (stereo not given) | 0% | –
7 | O=C(Nc1cccc(S(=O)(=O)N2CCOCC2)c1)c1ccc(CN2CCc3ccccc3C2)cc1 | – | 3.98 µM (active)
8 | CC(C)Oc1ccc(-c2nc(C(=O)Nc3ncn[nH]3)cs2)cc1 | – | 3.55 µM (active)
9 | COC(=O)CNCc1c(O)ccc2ccccc12 | – | 6.34 µM (active)
10 | Cn1nc(-c2ccccc2)cc1C(=O)N[C@H](Cc1ccc2ccccc2c1)C(=O)O | -16% | –
11 | O=C(Nc1nc(-c2ccccn2)cs1)C1CCCCC1 | – | 3.98 µM (active)
12 | NCC(=O)Nc1cc(O)cc(-c2nn3c(=O)cc(N4CCNCC4)nc3s2)c1 | 0% | –
13 | CC(Sc1nc2c(cnn2C2COC2)c(=O)n1-c1ccccc1)c1ccccc1 (stereo not given) | 2.05% [at 34.4 µM] | –
14 | COc1ccc2c(c1)C(C)(CCN(C)C)C(=O)N2C (stereo not given) | 13.2% | –
15 | O=S(=O)(Nc1ccccc1F)c1cccc(NC(=S)NCCN2CCOCC2)c1 | -5.69% | –
16 | CC1=C[C@@H](CNC(C)C)[C@H](C(C)C)C[C@H]1Cc1nnc(-c2ccncc2)o1 | -4.51% | –
17 | O=C(Nc1cccnc1Cl)c1cc(-c2cccc(Cl)c2)on1 | -20.9% [at 34.4 µM] | –
18 | N#Cc1ccc(NC(=O)Cn2cnc3ccccc3c2=O)cc1 | -22.5% [at 34.4 µM] | –
19 | Oc1[nH]c2ccccc2c1N=NC(=S)Nc1cccnc1 | -3.64% | –
20 | O=C(Nc1ccc(C(=O)N2CCCC2)cc1)c1ccccc1F | – | 10.7 µM (active)

Row | SMILES | activity change, negative = inhibition | Potency
21 | Cn1c(C(=O)Nc2cccc(Cl)c2)cc2c(=O)n(C)c3ccccc3c21 | 0% [at 34.4 µM] | –
22 | COc1ccc(-n2c(C)c(C(C)=O)c3cc(OC)ccc32)cc1 | 1.19% [at 34.4 µM] | –
23 | O=C(O)Cc1ccc(S(=O)(=O)N2CCCC2)s1 | – | 11.3 µM (active)
24 | O=C(Cc1ccc(-c2csc(Nc3ccc(F)cc3)n2)s1)N1CCOCC1 | – | 7.12 µM (active)
25 | Cc1cnc(CNc2nc(-c3ccccc3Cl)nc3ccccc23)cn1 | -8.33% | –
26 | Cc1cc(NC(=O)c2cscn2)ccc1C(=O)O | -13.7% [at 34.4 µM] | –
27 | O=C(Nc1ncc(CN2CCOCC2)s1)c1ccc(-c2cccc([N+](=O)[O-])c2)o1 | – | 28.2 µM (active)
28 | c1ccc(CCN(Cc2ccccc2)C2CCN(C3CCCCC3)CC2)cc1 | – | 7.94 µM (active)
29 | O=C(Nc1ccc(N2CCCCC2)nc1)c1cccs1 | – | 5.04 µM (active)
30 | CCc1cccc(C)c1Nc1c(-c2ccc(N(C)C)cc2)nc2ncccn12 | -28.1% | –
31 | Oc1[nH]c2ccccc2c1N=NC(=S)Nc1ccc2c(c1)CCC2 | -18.5% | –
32 | Cc1ccc(NC(=O)c2cnc3cc(C)ccn3c2=O)c(C)c1 | -50.3% [at 34.4 µM] | –
33 | O=C(CSc1nnc(-c2ccncc2)o1)Nc1ccc2c(c1)OCCO2 | -18.4% | –
34 | O=C(Nc1ncccc1O)c1ccc(S(=O)(=O)Nc2ccccc2)cc1 | -23.9% | –
35 | CNC(=O)c1cc(-c2ccc(N3CCOCC3)cc2)cc2c1OCCN2Cc1cccnc1 | 0% [at 34.4 µM] | –
36 | CCOc1ccc(NCC(=O)Nc2ccc(Cl)cc2C)cc1 | – | 2.25 µM (active) and 7.94 µM (active)
37 | Cc1nc(SCCc2nc3ccccc3[nH]2)c2oc3ccccc3c2n1 | -27.6% | –
38 | O=C(Nc1ccn[nH]1)c1ccn(-c2cccc(F)c2)n1 | -23.3% [at 34.4 µM] | –
39 | Clc1ccc(Cn2cnc3ccccc32)cc1 | – | 14.1 µM (active)
40 | COc1cccc(N2CCN(C(=O)CCCCCn3c(=O)[nH]c4ccccc4c3=O)CC2)c1 | 0% [at 34.4 µM] | –
